AID504770 = growth inhibitors of E. coli YBA685 in a screen for V. cholerae RctB (chromosome II replication) inhibitors. E. coli YBA685 rctB-dependent plasmid, OD600 growth, 3 h; hits give low values. z-score (concentration not given with the values). hit rate 0.27% among 130,000. AID 504770; in the data active = z-score below about -2, passing the limit was not always enough
PV pol inh = poliovirus RNA polymerase inhibition; P03300; poliovirus polymerase elongation, fluorescence polarization; hits give low values; % elongation, % (compound at 16.7 µg/mL); hit rate 0.66% among 150,000; AID 588519; in the data active = % elongation below about 90%
MenB inh = inhibitors of Mycobacterium tuberculosis MenB enzyme; hit rate 0.43% among 100,000; MenB enzyme assay, absorbance read-out; P9WNP5; AID 540299; inhibition, % (concentration not given with the values); in the data active = inhibition above about 21%, passing the limit was not always enough
Target sequence (P9WNP5 whole entry, looked up): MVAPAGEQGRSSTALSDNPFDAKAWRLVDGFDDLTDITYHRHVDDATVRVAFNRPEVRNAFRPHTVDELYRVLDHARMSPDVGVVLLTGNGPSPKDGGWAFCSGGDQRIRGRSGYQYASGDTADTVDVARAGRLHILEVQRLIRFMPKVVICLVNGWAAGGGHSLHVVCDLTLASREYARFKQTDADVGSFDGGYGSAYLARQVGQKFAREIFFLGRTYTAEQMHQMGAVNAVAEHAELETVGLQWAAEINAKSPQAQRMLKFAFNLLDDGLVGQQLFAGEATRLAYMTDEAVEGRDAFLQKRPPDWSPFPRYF
Mtb MbtI inh = inhibitors of Mycobacterium tuberculosis siderophore enzyme MbtI; P9WFX0; purified MbtI enzyme, fluorescence intensity read-out; inhibition, % (concentration not given with the values); hit rate 0.89% among 100,000; AID 493033; in the data active = inhibition mostly above about 56%, no sharp cut-off; inactive = mostly below about 77%
* hit, by the source's call; / = not tested or not shown; ! = not confirmed by another sample. Compounds with a hit are over-represented: about 1.4% of the library has one in this group of screens.

SMILES	AID504770	PV pol inh	MenB inh	Mtb MbtI inh
O=C(COc1ccc(Cl)cc1)Nc1sc2c(c1C(=O)Nc1cccc(Cl)c1)CCCC2	/	81*	/	/
Cc1ccc(O)c(C(=O)c2cnn(-c3nc(C)cc(=O)[nH]3)c2)c1	1.8	100	-24	193
CCn1c(N)c(C(=O)NCC2CCCO2)sc1=S (stereo not drawn)	0.05	96	-19	82*
COc1cc(NC(C)CCCN)c2ncccc2c1 (stereo not drawn)	0.25	58*!	-4	3
CNC(=O)CSc1nnc(-c2ccco2)n1CC1CCCO1 (stereo not drawn)	1.4	100	43*	3
c1ccc2[nH]c(SCCCN3CCCCC3)nc2c1	-0.4	99	-19	8
NC(=O)NC12CC3CC(CC(C3)C1)C2	-3.8	104	-15	-5
O=C(O)/C=C/c1ccc(F)cc1	-3.2	104	/	1
FC(F)(F)c1cnc(N2CCN(Cc3cc(Cl)c4c(c3)OCCCO4)CC2)c(Cl)c1	-0.15	98	-17	0
Cc1ccc2nc(-c3ccc(C)s3)c(Nc3ccc4c(c3)OCCO4)n2c1	/	84*	/	/
CCn1cc(C(=O)O)c(=O)c2cnc(N3CCNCC3)nc21	-3.2*	98	-19	-9
CCC(=O)n1nc(-c2ccco2)nc1SC	2	99	8	54*
CN(C)[C@@H]1C(=O)C(C(=O)NCN2CCCC2)=C(O)[C@@]2(O)C(=O)C3=C(O)c4c(O)cccc4[C@@](C)(O)C3CC12 (stereo partly drawn)	/	96	-4	-10
COc1ccc2[nH]cc(C(=O)CSc3nnc(-c4ccoc4)c(-c4ccoc4)n3)c2c1	1.2	102	-62	75*
Cc1cc(C)cc(NC(=O)/C=C\C(=O)O)c1	0.15	99	9	-2
c1coc(-c2nnc(-c3ccco3)nn2)c1	1.3	43*	-63	13
CCOC(=O)C1=C(C)OC2(O)c3ccccc3C(=O)C12O (stereo not drawn)	-0.9	56*	15	-6
CCc1c(C)sc(NC(=O)/C=C/c2cccs2)c1C(=O)OC	-1	100	-42	-18
COC(=O)c1sc(N)c(C(=O)OC)c1CSc1nnc(C(F)(F)F)n1C	-0.45	102	-14	-1
Cc1c(-c2ccccc2)sc(N)c1C(=O)N1CCCCC1	0.25	70*	-13	84
CC(C)(C)C1=Nn2c(nnc2-c2ccccc2)SC1	-0.4	93	-1	64*
O=C1CCC(Sc2ccccc2C(=O)O)N1 (stereo not drawn)	0.4	/	/	/
C=CCn1c(N)nc2c1c(=O)n(C)c(=O)n2C	-0.6	101	49*	-5
CCCNC(=O)CSc1nnc(C)o1	-0.5	101	-9	12
Fc1ccc(N2CCN(c3ncc4c(n3)CCNC4)CC2)cc1	-1.4	104	-22	1
SMILES	AID504770	PV pol inh	MenB inh	Mtb MbtI inh
Cn1c2ccccc2c2cnn(CC(=O)NC3CCCC3)c(=O)c21	-0.85	101	-10	22
OC1(CCC2(O)CCCC2)CCCC1	1.5	100	28*	-5
CC1=NN(c2ccccc2)C(=O)C1(O)C1C(=O)c2ccccc2C1=O (stereo not drawn)	2.4	29*	-166	-3
CCN(Cc1ccccc1)C(c1ccccn1)c1nnnn1C1CCCCC1 (stereo not drawn)	0.45	102	34*	5
CN(Cc1ccccc1)C(=O)C1CC(c2ccc(F)cc2)=NO1 (stereo not drawn)	-0.45	/	/	/
CN(CC(=O)N1CCCC1=O)Cc1ccccc1	-0.55	105	-59	-5
COc1ccc(CC(C)Nc2ccc3c(c2)OCO3)cc1 (stereo not drawn)	-0.1	96	-31	-62
CCn1c(=O)c2ccccc2n(CC)c1=O	1.5	/	/	/
COc1ccc(C(=O)NCc2cn3ccc(C)cc3n2)cc1	/	107	/	/
O=S(=O)(Nc1ccc(Cl)cc1)c1ccc2oc(=S)[nH]c2c1	0.75	91	-48	90*
O=C(CC12CC3CC(CC(C3)C1)C2)NCC(=O)N1CCN(Cc2ccccc2)CC1	0.15	104	-24	-10
Cn1c(=O)c2c(n3c(SCC(N)=O)nnc13)-c1ccccc1CC21CCCCC1	0.7	/	/	0
C/C(C/C(C)=C1/SC(=S)NC1=O)=C1\SC(=S)NC1=O	-0.35	102	-54	81*
c1csc(SCc2ccc3nonc3c2)c1	-0.4	/	/	/
N#CSCC(=O)c1ccccc1	-3.6*	/	/	/
Fc1ccc(C(c2nnnn2Cc2ccccc2)N2CCSCC2)cc1 (stereo not drawn)	-0.1	102	0	-6
NC(=O)c1c(NC(=O)/C=C/c2cccs2)sc2c1CCCC2	-0.15	99	-43	53*
Cn1c(N/C(=C\C(=O)c2cccs2)C(F)(F)F)nc2ccccc21	-2.7*	105	/	8
O=S(=O)(NN=Cc1cn(-c2ccccc2)nc1-c1ccco1)c1ccc(Cl)cc1	0.9	102	-5	90*
CCC(C)CCCNc1n[nH]c(=S)s1 (stereo not drawn)	0.3	96	-19	98*
O=c1[nH]cnc2c1cnn2-c1ccc(C(F)(F)F)cn1	-1.1	99	/	41
CC(=O)NC(=O)c1cc2ccccc2oc1=Nc1ccccc1	0.05	/	/	/
O=c1[nH]c(-c2cccnc2)nc2ccccc12	2	/	/	/
CS(=O)(=O)N1CCc2cc(C(=O)CSc3nnc4ccccn34)ccc21	-0.6	105	-8	10
CCc1ccc2c(c1)S(=O)(=O)C(C(F)(F)F)CO2 (stereo not drawn)	2.5	84*	4	/
SMILES	AID504770	PV pol inh	MenB inh	Mtb MbtI inh
C=C(C)C(C)(O)C#CCN1CCCC1 (stereo not drawn)	0.6	/	/	0
CC(NC(=O)c1ccccc1NC(=O)c1ccccc1)C(=O)N1CCCC1 (stereo not drawn)	0.55	103	/	21
N#Cc1ccc(COC(=O)Cn2c(-c3ccccc3)cc3ccccc32)cc1	-0.5	101	2	-3
Cc1cc(C)nc(S/C=C/C(=O)c2ccc(Cl)cc2)n1	-0.65	108	-5	-8
CCCC1CCc2nc3ccccc3c(C(=O)O)c2C1 (stereo not drawn)	-0.8	102	7	-3
O=c1[nH]c2cc(Br)cnc2[nH]1	1.1	66*	-19	1
Cc1cc(C)cc(OCc2cc(=O)n3c4c(sc3n2)CCCC4)c1	/	78*	/	/
C/C(=N\NC(=O)C(F)(F)F)c1ccccc1O	1	103	34*	1
Cc1ccc(S(=O)(=O)c2[nH]c(=S)sc2N2CCOCC2)cc1	-0.2	/	-37	93*
O=C(/C=C/c1ccco1)/C=C/c1ccco1	-0.85	80*	-44	26
CCc1ccc(S(=O)(=O)c2nnn3c2nc(NCc2ccccc2)c2cc(Cl)ccc23)cc1	/	104	/	/
COC(=O)c1cc2c(C(F)(F)F)cc(=O)[nH]c2s1	-0.25	104	/	22
Cc1ccc(C2C(C(=O)c3ccco3)=C(O)C(=O)N2c2ccccn2)cc1 (stereo not drawn)	0.1	104	-7	6
NNC(=O)c1cccc(S(=O)(=O)Nc2ccccc2Cl)c1	-0.95	102	-13	-7
CCOC(=O)/C(=C\c1cccc2ccccc12)C1=Nn2c(C)nnc2SC1	-0.75	104	-18	3
O=C(CSc1nc2ccccc2c(=O)[nH]1)c1ccc(O)cc1O	-0.4	104	6	82*
Cc1cc(C(=O)Nc2ccc3c(c2)OCCO3)oc1C	-0.55	100	-8	10
O=C(O)CC1S/C(=N/N=C2\CSC(=O)N2)NC1=O (stereo not drawn)	0.2	98	5	10
O=C1CSc2nnc(Cn3nnc4ccccc43)n2N1	0.5	97	3	87*
Cn1cc(C(=O)NC2CCCC2)c(=O)c2cc(S(=O)(=O)N3CCCCC3)ccc21	0.5	100	-23	-3
CSc1sc(C(=O)Sc2ccccc2)cc1S(=O)(=O)C(C)C	-0.65	82*	-8	-7
